Here are results for 40 molecules from PubChem BioAssay (NCATS).

Inconclusive results are not listed. A call without a number means that no potency is given here. Activity calls are given as the source filed them. The call rests on the fitted dose curve; in most records, active means well fitted curve in the direction sought with a large enough effect; inconclusive means small, poorly fitted or top-dose-only effect, or another doubt; inactive means no such curve, though single readings can be large; an effect the other way counts as inactive or inconclusive.
Potency means the concentration at half of the fitted maximal effect.

The target of one experiment is Rap guanine nucleotide exchange factor 3 (Homo sapiens) (UniProt O95398). Nature of the experiment: Confirmatory qHTS for antagonist of cAMP-regulated guanine nucleotide exchange factor 3 (EPAC1) (AID 1645880). Further: nearly all actives have a fitted effect of over 55% in size. The note with it: EPAC1 Rap1B-BODIPY-GDP exchange, fluorescence; activity, negative = inhibition: at 115 µM (top of the series). The gist of the method: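 Nucleotide exchange uses 100 nM EPAC1, 250 nM RAP1B-BODIPY-GDP and 50 uM GDP, with compounds in a concentration-titration series. After 5 min at room temperature, fluorescence (480 nm ex/540 nm em) is read every 5 min for 30 min. Data are normalized to control ATA and DMSO.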
Sequence of Rap guanine nucleotide exchange factor 3 (Homo sapiens) (O95398 whole entry, looked up): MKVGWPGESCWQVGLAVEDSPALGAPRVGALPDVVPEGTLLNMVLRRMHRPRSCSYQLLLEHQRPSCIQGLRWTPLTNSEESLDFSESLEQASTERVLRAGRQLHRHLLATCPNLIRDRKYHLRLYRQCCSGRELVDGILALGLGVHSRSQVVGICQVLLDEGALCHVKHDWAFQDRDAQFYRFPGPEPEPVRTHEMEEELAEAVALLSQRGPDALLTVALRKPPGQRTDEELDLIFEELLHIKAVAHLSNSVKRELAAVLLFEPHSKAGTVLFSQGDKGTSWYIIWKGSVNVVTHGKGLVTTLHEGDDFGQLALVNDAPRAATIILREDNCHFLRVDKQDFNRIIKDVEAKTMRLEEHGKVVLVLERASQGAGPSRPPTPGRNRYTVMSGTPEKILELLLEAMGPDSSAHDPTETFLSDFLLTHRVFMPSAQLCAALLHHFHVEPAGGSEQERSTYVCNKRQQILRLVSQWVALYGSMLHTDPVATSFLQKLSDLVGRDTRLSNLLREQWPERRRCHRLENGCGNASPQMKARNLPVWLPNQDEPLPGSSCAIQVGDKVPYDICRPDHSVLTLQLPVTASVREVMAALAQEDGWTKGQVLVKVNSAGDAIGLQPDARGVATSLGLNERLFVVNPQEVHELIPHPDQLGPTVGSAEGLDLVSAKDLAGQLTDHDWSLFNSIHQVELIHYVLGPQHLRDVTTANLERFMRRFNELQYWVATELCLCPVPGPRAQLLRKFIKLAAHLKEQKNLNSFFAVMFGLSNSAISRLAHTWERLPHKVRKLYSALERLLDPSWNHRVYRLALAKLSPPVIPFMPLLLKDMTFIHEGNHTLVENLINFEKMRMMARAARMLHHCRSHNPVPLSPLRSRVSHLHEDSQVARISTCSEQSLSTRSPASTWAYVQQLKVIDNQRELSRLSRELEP
(In general: In qHTS, concentration-response curves come from the screen itself.)
As to `O=C(COc1ccc(Br)cc1Cl)c1ccc[nH]1`, the Potency result is “inactive”. For `COc1c(Cl)cc(Cl)cc1CNc1ccc(S(N)(=O)=O)cc1`, the Potency entry is “inactive”. Still for that read-out and setting: then `O=c1ccc(NS(=O)(=O)c2ccc(Cl)cc2)cn1Cc1ccc(Cl)c(Cl)c1`, with 75.7 µM (active).

Consider `COc1cnc(-c2ccccc2)nc1Sc1ccccc1`, for which the Potency result is “inactive”. Same read-out and setting: then `COc1ccc(Nc2cccc3ccccc23)cc1`, with “inactive”.

Regarding `Cc1ccc(C23CC4CC(CC(C(=O)N(C)C)(C4)C2)C3)cc1`, the Potency entry is “inactive”.

Turning to `COc1ccccc1NC(=O)Cc1ccc(-c2ccccc2)cc1`, the Potency entry was “inactive”. `CC(=O)Nc1ccc(NC(=O)C2Cc3c(-c4ccc5c(c4)OCO5)ccnc3O2)cc1` (stereo unspecified): the Potency entry was “inactive”. Turning to `COC(=O)c1cccc(F)c1C(=O)c1cccc2ccccc12`, the Potency entry was “inactive”. `Cc1ccn2c(-c3csc(NCc4ccccc4)n3)c(C)nc2c1`: the Potency entry is “inactive”. With `Cc1cc(C)c2c(CN3CCCCC3C)cc(=O)oc2c1` (stereo unspecified), the Potency result was “inactive”.

With `COc1ccc(C2CC(=O)Oc3cc(C)c(Cl)cc32)cc1` (stereo unspecified), the Potency entry is “inactive”. Still for that read-out and setting: then `CC1CCCN(C2(O)C(=O)Nc3ccc(Br)cc32)C1` (stereo unspecified), with “inactive”. Turning to `Cc1cccc(NC(=O)CC2C(=O)OCCN2Cc2ccccc2)c1` (stereo unspecified), the Potency entry was “inactive”. `Cc1cc2ccccn2c1C(=O)c1ccc(F)cc1`: the Potency result was “inactive”.

As for `O=C(O)c1ccccc1-c1ccc(/C=C/c2cc(C(F)(F)F)[nH]c(=O)n2)o1`, the Potency result is “inactive”. As to `COc1ccc(C2CC(=O)Oc3cc(C)cc(C)c32)cc1` (stereo unspecified), the Potency entry was “inactive”. For `CCOc1ccc(NC2c3ccccc3C(=O)N2Cc2ccco2)cc1` (stereo unspecified), the Potency result was “inactive”. As to `COC(=O)C1=NN(c2ccccc2)C2(S1)SC(C(C)=O)=C(C)N2c1ccccc1` (stereo unspecified), the Potency entry was “inactive”. The same measure, in the same setting: then `CC1CCCN(C2(O)C(=O)Nc3c(C(F)(F)F)cccc32)C1` (stereo unspecified), with “inactive”; and `O=C(O)c1ccc(NC(=O)C(c2ccccc2)c2ccccc2)cc1`, with “inactive”.

The target is the same in a further experiment. Nature of the experiment: Confirmatory qHTS for agonist of cAMP-regulated guanine nucleotide exchange factor 3 (EPAC1) (AID 1645881). Further: nearly all actives have a fitted effect of over 75% in size. The note with it: EPAC1 Rap1B BODIPY-GDP exchange fluorescence; series mostly up to 154 µM.
Consider `COC(=O)[C@@H]1CC[C@@](C)(c2ccc(OC)cc2)C1(C)C`, for which the Potency entry was “inactive”. Regarding `Cc1nn(-c2c(Cl)cc(Cl)cc2Cl)c(=O)c2ccccc12`, the Potency entry is “inactive”. Consider `COc1ccc2[nH]cc(CCNc3ncncc3-c3ccccc3Cl)c2c1`, for which the Potency entry is “inactive”. As to `COc1ccc(Cl)cc1NC(=O)CN1c2ccccc2CC1C` (stereo unspecified), the Potency entry is “inactive”. As to `COc1ccc(-n2cc(-c3ccccc3)c3c(N4CCOCC4)ncnc32)cc1`, the Potency result is “inactive”. On to `CC(=O)N1N=C2c3ccccc3CCC2C1c1cccs1` (stereo unspecified), for which the Potency entry is “inactive”. With `COc1ccccc1N(C)c1cc2c(c3c1ccn3C)C1CCC2O1` (stereo unspecified), the Potency result was “inactive”. Regarding `COc1ccc(/C=C/C(=O)c2ccc(Cl)cc2)c(OC)c1`, the Potency result was “inactive”. For the molecule `CCN(Cc1cc(=O)oc2cc(C)ccc12)c1ccccc1`, the Potency result was “inactive”. `C=C(C)Cn1c(C)cc(C)c(S(=O)(=O)c2ccccc2C)c1=O`: the Potency entry was “inactive”.

Take `COc1ccc2c(c1)CCc1c(C(=O)N3CCCc4ccccc43)noc1-2`: the Potency entry is “inactive”. On to `COc1ccc(Cl)cc1NC(=O)CN(C)Cc1ccc(OC)c(OC)c1`, for which the Potency entry is “inactive”.

As to `CCn1c(=O)c(C(=O)NNS(=O)(=O)c2ccc(C)cc2)c(O)c2ccccc21`, the Potency entry was “inactive”. As to `CCCCn1nnnc1C(c1cc2ccccc2o1)N1CCN(c2cc(C)nc3ccccc23)CC1` (stereo unspecified), the Potency result is “inactive”. On the same count and under the same terms, the same measure for `COc1ccc2c(c1)CCc1c(C(=O)N(C)c3ccccc3)noc1-2`: “inactive”.

As to `Cc1oc2cc(Br)c(O)c(Br)c2c1-c1ccccc1`, the Potency entry was “inactive”. As to `CCCCn1nnnc1C(c1cc2ccccc2o1)N1CCCC1` (stereo unspecified), the Potency entry was “inactive”. As for `O=C1OC(c2ccccc2)(c2ccccc2)c2ccsc21`, the Potency entry is “inactive”. Same read-out and setting: the same measure for `CCOc1ccc(S(=O)(=O)N2CCCCC2)c(C)c1C`: “inactive”; for `O=C(COc1ccc(Br)cc1Cl)c1ccc[nH]1`: “inactive”. For the molecule `COc1c(Cl)cc(Cl)cc1CNc1ccc(S(N)(=O)=O)cc1`, the Potency result was “inactive”. For the molecule `O=c1ccc(NS(=O)(=O)c2ccc(Cl)cc2)cn1Cc1ccc(Cl)c(Cl)c1`, the Potency result was “inactive”. As to `COc1cnc(-c2ccccc2)nc1Sc1ccccc1`, the Potency entry is “inactive”. Same read-out and setting: then `COc1ccc(Nc2cccc3ccccc23)cc1`, with “inactive”; and `Cc1ccc(C23CC4CC(CC(C(=O)N(C)C)(C4)C2)C3)cc1`, with “inactive”; and `COc1ccccc1NC(=O)Cc1ccc(-c2ccccc2)cc1`, with “inactive”. Take `CC(=O)Nc1ccc(NC(=O)C2Cc3c(-c4ccc5c(c4)OCO5)ccnc3O2)cc1` (stereo unspecified): the Potency entry was “inactive”. The same measure, in the same setting: the same measure for `COC(=O)c1cccc(F)c1C(=O)c1cccc2ccccc12`: “inactive”. Turning to `Cc1ccn2c(-c3csc(NCc4ccccc4)n3)c(C)nc2c1`, the Potency result was “inactive”. For `Cc1cc(C)c2c(CN3CCCCC3C)cc(=O)oc2c1` (stereo unspecified), the Potency result was “inactive”. Still for that read-out and setting: the same measure for `COc1ccc(C2CC(=O)Oc3cc(C)c(Cl)cc32)cc1` (stereo unspecified): “inactive”; for `CC1CCCN(C2(O)C(=O)Nc3ccc(Br)cc32)C1` (stereo unspecified): “inactive”. As to `Cc1cccc(NC(=O)CC2C(=O)OCCN2Cc2ccccc2)c1` (stereo unspecified), the Potency result is “inactive”. Turning to `Cc1cc2ccccn2c1C(=O)c1ccc(F)cc1`, the Potency entry is “inactive”. Take `O=C(O)c1ccccc1-c1ccc(/C=C/c2cc(C(F)(F)F)[nH]c(=O)n2)o1`: the Potency is 89.1 µM (active). As for `COc1ccc(C2CC(=O)Oc3cc(C)cc(C)c32)cc1` (stereo unspecified), the Potency entry was “inactive”. With `CCOc1ccc(NC2c3ccccc3C(=O)N2Cc2ccco2)cc1` (stereo unspecified), the Potency entry was “inactive”.

Take `COC(=O)C1=NN(c2ccccc2)C2(S1)SC(C(C)=O)=C(C)N2c1ccccc1` (stereo unspecified): the Potency result is “inactive”. Take `CC1CCCN(C2(O)C(=O)Nc3c(C(F)(F)F)cccc32)C1` (stereo unspecified): the Potency result is “inactive”. Take `O=C(O)c1ccc(NC(=O)C(c2ccccc2)c2ccccc2)cc1`: the Potency result was “inactive”.
